Among the data in PubChem BioAssay AID504832 (National Center for Advancing Translational Sciences (NCATS), 2011) are Potency and activity change, negative = inhibition values, retold here.

About 18,000 (5.8%) of roughly 310,000 compounds were called active. Where a call stands in place of a potency, no number is given. Inconclusive results (about 22%) are left out. Only a selection was taken, and actives are over-represented in it overall. Unmarked numbers belong to inactive results. Calls come from the whole dose curve; as a rule, active = well fitted inhibition curve with a large enough effect; inconclusive = small, poorly fitted or top-dose-only effect, or another doubt; inactive = no such curve, though single readings can be large or run the other way.
Potency is the fitted concentration of half-maximal effect.

This test can be described thus: Primary qHTS for delayed death inhibitors of the malarial parasite plastid, 48 hour incubation. Conditions: P. falciparum luciferase growth in erythrocytes; series mostly up to 28.7 µM. An outline of the steps:
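Growth was read as firefly luciferase luminescence after a 48 h, 37 C, 5% CO2 exposure of compounds to reporter-bearing P. falciparum cultures (0.1% parasitemia, 2% hematocrit final) in Albumax-supplemented RPMI 1640.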
On to `COc1cccc(/C(C)=N/Nc2ncc(Cl)cc2Cl)c1`, for which the Potency result is “inactive”. With `COc1ccc(NC(=S)NCCN2CCC(C)CC2)cc1`, the activity change, negative = inhibition is 17.2% [at 5.75 µM]. Regarding `O=C(CSc1nnc(-c2ccco2)n1CC1CCCO1)c1ccccc1` (stereo not drawn), the Potency entry is “inactive”.

As for `O=C(CSc1nc(=O)n2ccccc2n1)Nc1ccc2c(c1)OCCO2`, the Potency result is “inactive”.

In the case of `Cc1cc(S(=O)(=O)NCc2ccccn2)c(Cl)cc1Cl`, the Potency result was “inactive”. Regarding `CC1CCN(c2nc3c(c(=O)[nH]c(=O)n3C)n2CCCc2ccccc2)CC1`, the Potency is 11.7 µM (active). In the case of `O=C(CN1CCCCC1)Nc1ccccc1C(=O)NC1CC1`, the Potency result is “inactive”.

Regarding `CCN(CC(=O)N1CCCC1)S(=O)(=O)c1ccc(F)cc1`, the Potency entry was “inactive”. Regarding `COc1ccccc1NC(=O)c1cc(Cl)nnc1Cl`, the Potency entry is “inactive”. For `COC(CNC(=O)c1ccc2c(c1)ncn2-c1cc(C)cc(C)c1)OC`, the Potency entry is “inactive”. `O=C(c1c(F)cccc1F)N1CCN(c2ncc(Br)cn2)CC1`: the Potency result is “inactive”. As to `O=c1[nH]c(N2CCN(Cc3ccc4c(c3)OCO4)CC2)nc2c1CCCC2`, the activity change, negative = inhibition was 11.4% [at 5.75 µM].

For the compound `CC(C)N(C(=O)Cn1cc(S(=O)(=O)CC(=O)N2CCOCC2)c2ccccc21)C(C)C`, the Potency result was “inactive”. On the same count and under the same terms, then `COC(=O)C1=C(C)N(C)C(=S)NC1c1ccccc1` (stereo not drawn), with “inactive”; and `O=C(C[n+]1cc(Br)cc2ccccc21)c1ccc(F)cc1`, with 11.7 µM (active); and `Cc1ccc(-n2c(SCC(=O)N/N=C/C=C/c3ccccc3[N+](=O)[O-])nc3ccccc3c2=O)cc1`, with 13.1 µM (active). For `Cc1cc2cc(CNC(=O)c3ccc(S(=O)(=O)N4CCOCC4)cc3)ccc2[nH]1`, the Potency was 13.1 µM (active). As to `CC1CCN(C(=O)c2cccc(S(=O)(=O)N3CCCc4ccccc43)c2)CC1`, the Potency entry was “inactive”. As for `CC(=O)Nc1ccc(S(=O)(=O)N2CCC(C(=O)N[C@@H](Cc3ccccc3)C(=O)O)CC2)cc1`, the Potency entry is “inactive”. Take `COCC(=O)N1CCc2ccc(NC(=O)c3ccccc3Cl)cc2C1`: the Potency result is “inactive”. Still for that read-out and setting: then `Cc1ccc2[nH]cc(CCNC(=O)C3CCCCC3)c2c1`, with “inactive”. Turning to `COc1ccc(CC(=O)N/N=C(\C)c2ccccn2)cc1`, the Potency is 3.29 µM (active). With `COc1ccc(NCCc2ccccn2)cc1`, the Potency entry was “inactive”. For the compound `Cn1nc(C(F)(F)F)c2cc(C(=O)N3CCOCC3)sc21`, the Potency entry is “inactive”. Turning to `Cc1ccccc1NC(=O)c1ccccc1NS(=O)(=O)c1cccc2cccnc12`, the Potency entry was “inactive”. Turning to `CC(C)(C)OC(=O)N1CCC(C(=O)NNC(=O)c2ccc(Cl)cc2Cl)CC1`, the Potency result is “inactive”. Regarding `Cc1sc(NC(=O)C2=COCCO2)c(C#N)c1C`, the Potency result is “inactive”. `CCOc1ccc(NS(=O)(=O)c2cc(C)c(C)cc2C)cc1`: the Potency entry was “inactive”. For `Nn1c(SCC(=O)Nc2nccs2)nnc1-c1ccco1`, the Potency result is “inactive”. As for `Cc1ccc2nc(N(CCN(C)C)C(=O)C3=COCCO3)sc2c1`, the Potency entry is “inactive”. As for `COc1ccc(C(=O)NC2CC(C)(C)NC(C)(C)C2)cc1OC`, the Potency result is “inactive”. Consider `O=C1NNC(c2ccccc2)=N/C1=C\c1ccc(Cl)cc1`, for which the Potency was 6.57 µM (active). `CNC(=O)N1c2ccccc2C=Cc2ccccc21`: the Potency entry is “inactive”.

Turning to `CCOC(=O)c1c(NC(=O)CSc2nccc(=O)[nH]2)sc(C)c1C`, the Potency result was “inactive”. On to `O=C(Nc1ccc(S(=O)(=O)NCC2CCCO2)cc1)c1ccc(F)cc1` (stereo not drawn), for which the Potency result was “inactive”.

Consider `O=C(CN1CCCCC1)NC(=O)Nc1ccccc1F`, for which the Potency entry was “inactive”. On to `CC(CN1CCC(n2nccc2NC(=O)C2CCCC2)CC1)c1ccccc1` (stereo not drawn), for which the Potency entry was “inactive”. On the same count and under the same terms, then `COc1ccc(C2CC(c3ccc([N+](=O)[O-])cc3)=NN2C(C)=O)cc1` (stereo not drawn), with “inactive”.
